Laboratory results: PubChem BioAssay (EPA / NIEHS)
The source made the active and inactive calls. The calls were made as follows: active = hit-call score of the fitted dose curve at least 0.9, where 1 is the maximum; inactive = score below 0.9.

assay: APR_HepG2_CellCycleArrest_1hr: Apredica 1-hour HepG2 Assay for Cell Cycle Arrest (AID 2282666); conditions: high-content imaging, actives raise or lower the signal
Protocol: APR_HepG2_1hr is a cell-based, multiplexed-readout assay that uses HepG2, a human liver cell line, with measurements taken at 1 hour after chemical dosing in a 384-well plate.APR_HepG2_CellCycleArrest_1hr is one of 10 assay component(s) measured or calculated from the APR_HepG2_1hr assay. It is designed to make measurements of cell phenotype, a form of morphology reporter, as detected with fluorescence intensity signals by HCS Fluorescent Imaging technology.Data from the assay component APR_HepG2_CellCycleArrest_1hr was analyzed into 1 assay endpoint. This assay endpoint, APR_HepG2_CellCycleArrest_1hr, was analyzed with bidirectional fitting relative to DMSO as the negative control and baseline of activity. Using a type of morphology reporter, measures of all nuclear dna for gain or loss-of-signal activity can be used to understand the signaling at the pathway-level as they relate to the gene . Furthermore, this assay endpoint can be referred to as a primary readout, because this assay has produced multiple assay endpoints where this one serves a signaling function. To generalize the intended target to other relatable targets, this assay endpoint is annotated to the cell cycle intended target family, where the subfamily is arrest.
Cells were treated with dimethyl sulfoxide (DMSO) as a solvent control at a final concentration of 0.5% v/v or with compounds in DMSO with a resulting final DMSO concentration of 0.5% v/v. Compound treatment was done at concentrations of 0.39, 0.78, 1.56, 3.12, 6.24, 12.5, 25, 50, 100, and 200 uM in duplicate on each plate. Cells were treated with compounds for 1, 24, or 72 hr. Carbonyl […] m-chloro-phenylhydrazone (CCCP) and taxol were used as positive controls for mitochondrial function and cytoskeletal stability, respectively; DMSO served as the negative control for this experiment. Cells were fixed by the direct addition of 50 uL formaldehyde in Hank's Balanced Salt Solution (HBSS) to a final concentration of 3.7%. After incubation in the fixation medium for 30 min at room temperature (293-298 K), cells were rinsed twice with HBSS and treated with cell permeabilization buffer (16 uL of 0.5% Triton X-100) for 10 min at room temperature (293-298 K) before labeling. For mitochondrial membrane potential and mitochondrial measurements, pre-fixed cells were incubated with 50 uL of MitoTracker Red CMXRos (Invitrogen) at a concentration of 250 nM for 30 min before fixation. In the remaining cases, post-fixed cells were labeled by incubation with a multiplexed mixture of primary antibodies in HBSS for 60 min at room temperature (293-298 K) to detect immunoreactivity of c-Jun (1:500), phospho-histone H3 (1:100), phospho-histone H2A.x (1:200), p53 (1:400), alpha-tubulin (1:200) and Hoechst 33342 (2 ug/mL). Cells were labeled for multiplexed imaging on two separate plates: a) Hoechst 33342, MitoTracker Red, phospho-histone H3, and alpha-tubulin, and b) Hoechst 33342, phospho-histone H2A.x, and c-Jun. A final rinse with HBSS (50 uL) was performed before analysis. The primary and secondary antibodies for the proteins were phospho-histone H3 (rabbit anti-phospho-histone H3 and FITC-donkey anti-rabbit IgG), phospho-histone H2A.x (mouse anti-phospho-histone H2A.x and FITC-donkey anti-mouse IgG), c-Jun (rabbit anti-phospho-c-Jun and Cy3-donkey anti-rabbit IgG), p53 (sheep anti-p53 and Cy5-donkey anti-sheep IgG), alpha-tubulin (mouse anti-alpha-tubulin and Cy5-donkey anti-mouse IgG). These antibodies are available as the CellCiphr HepG2 assay kit (Millipore).Digital images of each well were captured using a Cellomics ArrayScan VTI (Thermo Scientific Cellomics) (0.8 NA objective, 0.63x optical coupler, and XF-93 filter set) at 20x magnification. The images were acquired using the autofocus feature of the ArrayScan instrument, which entails the following steps. First, the camera focuses on channel 1 (Hoechst 33342), where nuclei are identified. Second, a Z offset of 1 um is used for capturing mitochondria (MitoTracker Red). […]

SMILES | outcome | AC50
O=C(Nc1ccccc1-c1ccc(Cl)cc1)c1cccnc1Cl | inactive | –
CCCCC(O)(Cn1cncn1)c1ccc(Cl)cc1Cl (stereo not given) | inactive | –
OC(c1ccc(Cl)cc1)(c1ccc(Cl)cc1)C(Cl)(Cl)Cl | inactive | –
O=C(O)c1c(Cl)ccc2cc(Cl)cnc12 | inactive | –
CCCCOCN(C(=O)CCl)c1c(CC)cccc1CC | inactive | –
CC(C)NC(=O)N1CC(=O)N(c2cc(Cl)cc(Cl)c2)C1=O | inactive | –
COC(=O)c1c(C(F)F)nc(C(F)(F)F)c(C2=NCCS2)c1CC(C)C | inactive | –
CCOc1cc(C(C)(C)C)ccc1C1COC(c2c(F)cccc2F)=N1 (stereo not given) | inactive | –
CC1(C)C(C(=O)OC(C#N)c2cccc(Oc3ccccc3)c2)C1(C)C (stereo not given) | inactive | –
CCCN(CC)CC1COC2(CCC(C(C)(C)C)CC2)O1 (stereo not given) | inactive | –
COCc1cnc(C2=NC(C)(C(C)C)C(=O)N2)c(C(=O)O)c1 (stereo not given) | inactive | –
CCOP(=S)(OCC)Oc1nc(Cl)n(C(C)C)n1 | inactive | –
CCOc1nc(F)cc2nc(S(=O)(=O)Nc3c(Cl)cccc3Cl)nn12 | inactive | –
O=c1n(Cl)c(=O)n(Cl)c(=O)n1Cl | inactive | –
N#Cc1c(Cl)cccc1Cl | inactive | –
CC(C)(C)C(=O)C(Oc1ccc(Cl)cc1)n1cncn1 (stereo not given) | inactive | –
N#CN=C1SCCN1Cc1ccc(Cl)nc1 | inactive | –
Cc1ccc(N=CN(C)C=Nc2ccc(C)cc2C)c(C)c1 | inactive | –
Cc1cnc(C2=NC(C)(C(C)C)C(=O)N2)c(C(=O)O)c1 (stereo not given) | inactive | –
CCCC(=NOCC)C1=C(O)CC(CC(C)SCC)CC1=O (stereo not given) | inactive | –

SMILES | outcome | AC50
CCOP(=O)(OCC)Oc1nc(Cl)c(Cl)cc1Cl | inactive | –
CNC(=O)N(C)c1nnc(C(C)(C)C)s1 | inactive | –
COC(=O)NC(=S)Nc1ccccc1NC(=S)NC(=O)OC | inactive | –
CC(C)Nc1nc(Cl)nc(NC(C)C)n1 | inactive | –
CCSC(=O)N1CCCCCC1 | inactive | –
CC(C)C1(C)N=C(c2ncccc2C(=O)O)NC1=O (stereo not given) | inactive | –
CS(=O)(=O)c1cc(C(F)(F)F)ccc1C(=O)c1cnoc1C1CC1 | inactive | –
COCC(C)N(C(=O)CCl)c1c(C)csc1C (stereo not given) | inactive | –
N#Cc1c[nH]cc1-c1cccc2c1OC(F)(F)O2 | inactive | –
CN/C(=N\[N+](=O)[O-])NCc1cnc(Cl)s1 | inactive | –
COP(=O)(OC)O/C(C)=C/C(=O)N(C)C | inactive | –
CO/N=C(/C1=NOCCO1)c1ccccc1Oc1ncnc(Oc2ccccc2Cl)c1F | inactive | –
Nc1cnn(-c2ccccc2)c(=O)c1Cl | inactive | –
COc1cc(OC)nc(NC(=O)NS(=O)(=O)c2ncccc2OCC(F)(F)F)n1 | inactive | –
COc1cc(Cl)c(OC)cc1Cl | inactive | –
CC1(C)CCC(=Cc2ccc(Cl)cc2)C1(O)Cn1cncn1 (stereo not given) | inactive | –
COC(=O)NS(=O)(=O)c1ccc(N)cc1 | inactive | –
CC(C)N1C(=O)c2ccccc2NS1(=O)=O | – | 0.0592 µM (active)
Cc1cc(C)nc(Nc2ccccc2)n1 | inactive | –
COP(=S)(OC)Oc1ccc([N+](=O)[O-])c(C)c1 | inactive | –
